# From PubChem BioAssay
# This is a sample that favours compounds with a hit; in the whole collection about 2.4% have one here.
# D2 antag = HTS Assay for Allosteric Antagonists of the Human D2 Dopamine Receptor: Primary Screen for Antagonists | inhibition, % at 10 µM | HEK293 TREx D2 cells, calcium flux, dopamine EC80 | 340,000 tested, 2% active | D(2) dopamine receptor (Homo sapiens), P14416; in the data active = inhibition above about 30%; inactive = below that, where a call was filed; note: 0% is about no effect
# Target sequence (P14416 whole entry, looked up): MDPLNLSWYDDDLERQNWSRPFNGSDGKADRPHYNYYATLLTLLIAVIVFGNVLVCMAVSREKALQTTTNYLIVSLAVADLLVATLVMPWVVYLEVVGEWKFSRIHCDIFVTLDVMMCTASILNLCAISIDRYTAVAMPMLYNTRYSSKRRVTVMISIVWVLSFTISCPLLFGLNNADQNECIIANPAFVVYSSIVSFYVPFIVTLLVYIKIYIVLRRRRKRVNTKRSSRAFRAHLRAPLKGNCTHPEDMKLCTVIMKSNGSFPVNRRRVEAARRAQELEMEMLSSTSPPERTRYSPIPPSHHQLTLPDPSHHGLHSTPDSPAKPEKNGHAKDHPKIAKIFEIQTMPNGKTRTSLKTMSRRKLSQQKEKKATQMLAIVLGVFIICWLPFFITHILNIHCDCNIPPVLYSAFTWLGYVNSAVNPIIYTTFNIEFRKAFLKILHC
#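 Inhibition of EC80 dopamine-driven calcium flux, recorded kinetically, defines activity here; cells are a tetracycline-induced HEK293 T-REx line expressing force-coupled D2.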
# D2 PAM-1 = HTS Assay for Positive Allosteric Modulators of the Human D2 Dopamine Receptor: Primary Screen for Potentiators; HEK293 T-REx D2, calcium flux, EC20 dopamine potentiation; potentiation, % at 10 µM; D(2) dopamine receptor (Homo sapiens), P14416; 340,000 tested, 0.34% active;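 active = potentiation over 3 SD above the plate norm, cut at about 30% in these data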; note: 0% is about no effect
#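 Using a no-wash calcium dye in inducible, force-coupled HEK293 Trex cells expressing D2, we tracked fluorescence each second for 180 s after compound, then for 180 s after EC20 dopamine to detect augmented signalling.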
# D2 ag-1 = HTS Assay for Allosteric Agonists of the Human D2 Dopamine Receptor: Primary Screen for Agonists; D(2) dopamine receptor (Homo sapiens), P14416; HEK293 T-REx D2 cells, calcium flux agonist mode; activation, % at 2 µM; 340,000 tested, 0.53% active;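 active = activation over 3 SD above normal in the single-dose calcium agonist read, cut at about 30% in these data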; note: 0% is about no effect
#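 Tetracycline-induced HEK293 T-REx cells with force-coupled D2 receptor, plated overnight at 30 C, loaded with no-wash calcium dye. After a 10 s baseline, compound was pin-added and calcium flux read kinetically for 180 s; calcium rises flagged agonists.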
# D2 ag-2 = Beta-Arrestin HTS for Positive Allosteric Modulators of the Human D2 Dopamine Receptor: Agonists; D(2) dopamine receptor (Homo sapiens), P14416; AID 624465, 2012; activation, % (concentration not given with the values); DiscoveRx PathHunter D2 beta-arrestin, luminescence, 90 min; 100% = 57 uM dopamine signal; 360,000 tested, 0.084% active; in the data active = activation above about 40%; inconclusive = between about 15% and that limit
#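 Agonist mode: compounds alone added to overnight-plated D2 PathHunter cells for 90 min at 37 C, with 57 uM final dopamine (EC100) defining full response. Beta-arrestin recruitment detected by chemiluminescent reagent, read after 1 h at ambient temperature.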
# D2 PAM-2 = Beta-Arrestin HTS for Positive Allosteric Modulators of the Human D2 Dopamine Receptor: Potentiators. D(2) dopamine receptor (Homo sapiens), P14416. AID 624464, 2012. DiscoveRx D2 beta-arrestin cells, luminescence, 90 min; 100% = 57 uM dopamine signal. potentiation, % (concentration not given with the values). 360,000 tested, 0.23% active; in the data active = potentiation above about 50%; inconclusive = mostly about 30% to 49%
#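 PathHunter D2 cells, attached overnight at 37 deg C, received compound in DMSO plus dopamine at EC20 (50 nM final) for 90 min at 37 deg C. Beta-arrestin recruitment was read as luminescence after 1 h with detection reagent at ambient temperature.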
# D3 arrestin ag = qHTS of D3 Dopamine Receptor Agonist: D3 Dopamine Receptor B-arrestin Agonist Confirmatory Assay; shares compounds with D2 ag-1; DiscoveRx D3 beta-arrestin cells, luminescence, 90 min; AID 720506, 2013; Potency, µM (series often up to 76.9 µM), inactives show top-dose activation, most hits filed as activators; 2,300 tested, 4% active;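 note: potency is the fitted concentration of half-maximal effect; 100% = dopamine control response; nearly all actives have a fitted effect of over 70% in size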
# D2 ag-3 = qHTS of D3 Dopamine Receptor Agonist: D2 Dopamine Receptor B-arrestin Agonist Counterscreen | shares compounds with D2 ag-1 | DiscoveRx PathHunter D2 beta-arrestin, luminescence, 90 min; response scale: percent relative to full dopamine signal | Potency, µM (highest dose often 76.9 µM), for inactives: top-dose activation, most hits filed as activators | 2,300 tested, 5.9% active; note: potency is the fitted concentration of half-maximal effect; % of control where 0% means no effect; nearly all actives have a fitted effect of over 70% in size
# Starred values were filed as active, the others as inactive; ? = inconclusive; . = not tested or not shown. Unless noted, calls come from the whole dose curve; as a rule, active = well fitted activation curve with a large enough effect; inconclusive = small, poorly fitted or top-dose-only effect; inactive = flat fitted curve, though single readings scatter.
SMILES,D2 antag,D2 PAM-1,D2 ag-1,D2 ag-2,D2 PAM-2,D3 arrestin ag,D2 ag-3
Cc1cc(OC(C)C(=O)N2C[C@H]3C[C@@H](C2)c2cccc(=O)n2C3)c2c(C)c(C)c(=O)oc2c1 (stereo partly specified),-1,2,41*,-4,-6,-7%,-5%
COc1ccccc1C(=O)NCC(=O)N/N=C/c1cn[nH]c1-c1ccccc1,22,-22,67*,5,8,8%,3%
CCN1CCN(c2ccc(S(=O)(=O)N3CCOCC3)cc2NC(=O)c2ccc(C)cc2C)CC1,9,6,0,4,1,-2%,-3%
Oc1cc2c(c(Cl)c1O)CCNCC2c1ccccc1 (stereo unspecified),.,.,.,9,4,.,.
CCOC(=O)c1cc2c(=O)n3ccccc3nc2n(CC2CCCO2)c1=NC(=O)c1ccc(OC)cc1OC (stereo unspecified),.,-7,.,.,.,.,.
C[C@H](NC(=O)c1[nH]cnc1C(=O)N[C@H](C)c1ccccc1)c1ccccc1,9,10,0,-1,-3,-8%,-5%
CCCCN(CC)Cc1c(O)ccc2c(-c3ccccc3)cc(=O)oc12,-10,-26,-1,-3,-35,.,.
CC1=C/C(=C\C=C(C#N)C#N)N(C)c2ccccc21,-21,-12,32*,-3,-4,-26%,-8%
CCOc1ccc(/C=C/C(=O)OCC(=O)NCCc2ccc(OCC)c(OCC)c2)cc1OC,9,-2,-1,-3,-7,.,.
COc1ccccc1NC(=O)CN1CCN(c2ccccn2)CC1,50*,12,14,?,5,29%,?
CCCCn1c(N)c(N(CCC(C)C)C(=O)C2CC(=O)N(CCc3ccc(OC)c(OC)c3)C2)c(=O)[nH]c1=O (stereo unspecified),9,6,0,-1,4,-1%,-4%
O=C(CNC(=O)c1ccc(Br)o1)NCC1CCCCC1,-11,-5,0,-3,-21,-5%,-6%
C=CCn1c(COc2ccc(Cl)cc2)nnc1SCC(=O)Nc1ccc(S(N)(=O)=O)cc1,1,-17,59*,1,-10,2%,-3%
O=C(c1noc2c1CCCC2)N1CCCC(N2CCN(c3ccccc3F)CC2)C1 (stereo unspecified),15,-14,41*,2,-20,1%,6%
Cc1ccc(OCCn2cc(C(=O)C3CCCCC3)c3ccccc32)cc1,.,6,2,.,.,.,.
CC1CCN(CCCCOc2ccc([N+](=O)[O-])cc2)CC1,2,-19,0,-1,-16,.,.
CCN1C(=NCCCOC(C)C)N[C@@H](CCc2ccccc2)[C@H](C(=O)NCCCOC(C)C)[C@H]1C,.,.,.,-4,-8,.,.
Clc1cccc(CN2CCN(c3ncccn3)CC2)c1Cl,61*,-34,69*,?,24,23%,50µM*
Cn1cncc1C#Cc1ccc2cc(CCO)oc(=O)c2c1,-1,8,0,-2,-1,7%,-5%
COCc1c(C(=O)N2CCN(CCOc3ccccc3)CC2)oc2ccccc12,77*,-22,80*,?,10,0.32µM*,?
CCOC(=O)C(NC(=O)c1ccc(OC)cc1)(Nc1cc(C)on1)C(F)(F)F (stereo unspecified),9,-4,-1,0,-6,.,.
CC(C)Sc1ncc(Cl)c(C(=O)N(Cc2ccc(N(C)C)cc2)C2CCS(=O)(=O)C2)n1 (stereo unspecified),.,13,0,.,.,.,.
CCN(CC)C(=O)Cn1c(=O)n(CCCCCC(=O)NCc2ccc3c(c2)OCO3)c(=O)c2sccc21,.,5,0,.,.,.,.
CCSc1nc2n(n1)C(c1ccc(Cl)cc1Cl)C(C(=O)Nc1ccccc1C)=C(C)N2 (stereo unspecified),.,-9,1,.,.,.,.
CSc1nnc2c(=O)[nH]c(=O)n(C)c2n1,.,.,.,-3,-4,.,.
SMILES,D2 antag,D2 PAM-1,D2 ag-1,D2 ag-2,D2 PAM-2,D3 arrestin ag,D2 ag-3
COc1ccc(C2C=C(c3ccccc3)Nc3nnnn32)cc1 (stereo unspecified),.,4,.,1,-11,-6%,-3%
Cc1cccc(C)c1OCc1nc2c3cnn(-c4cccc(F)c4)c3ncn2n1,.,10,0,.,.,.,.
Cn1c(=O)c(=O)n(C)c2cc(NS(=O)(=O)c3ccc(Br)cc3)c(Cl)cc21,.,3,-2,.,.,.,.
N/C(=N/OC(=O)c1cccc([N+](=O)[O-])c1)c1cccc([N+](=O)[O-])c1,-12,4,0,?,?,.,.
COc1ccc(-n2c(Cc3cccn3C)nnc2SCC(=O)N2CCCC2)cc1,10,-21,59*,-1,-4,-2%,-2%
Cc1ccc(C)c(N2CCN(S(=O)(=O)c3ccc(F)c(C(=O)Nc4ccc(Cl)cc4Cl)c3)CC2)c1,.,-10,0,.,.,.,.
O=C(NCc1ccccc1Cl)c1ccc(NC(=O)N2CCSc3ccccc32)cc1,.,17,0,.,.,.,.
COc1ccc(-c2c(-c3cc(OC)cc(OC)c3)n(C)c3ccc(-c4ccc5[nH]ccc5c4)cc23)cc1,.,14,.,-3,-7,4%,4%
CCc1ccc(NC(=O)C(=O)NCCN2CCN(C(=O)c3ccco3)CC2)cc1,1,-23,67*,?,20,5µM*,?
COc1ccc(OC)c(NC(=O)Nc2ccc3[nH]ccc3c2)c1,.,.,.,-2,-10,.,.
CC(C)c1cccc(-c2ccc3c(c2)S(=O)(=O)c2cccc(C(=O)O)c2C3=O)c1,-2,-7,-1,-4,-14,-1%,0%
Cc1ccc(C2(C(F)(F)F)NC(=O)N3C(=C2C#N)Nc2ccccc23)cc1 (stereo unspecified),-11,-4,0,-3,-2,.,.
Cc1c(NC2=C(Cl)C(=O)N(c3ccccc3Cl)C2=O)c(=O)n(-c2ccccc2)n1C,-4,-19,44*,0,-6,-5%,-4%
COc1ccccc1NC(=S)N(CCCN(C)C)Cc1cc2cc3c(cc2[nH]c1=O)OCO3,-7,15,.,-4,-3,.,.
Cc1cccc(NC(=O)COc2coc(CN3CCN(c4ccccc4)CC3)cc2=O)c1C,5,-14,43*,?,-3,-4%,24%
